± gives the standard deviation of the averaged measurements. The full ranking holds about 25,000 sequences; the median of “ln(normalized median fluorescence intensity)” is about 8.9, and the highest 2% start at about 10. Shown is part of a subset that was picked to be rich in the highest values.
test system: PfAP2-LT AP2 domain (GST-tagged); assay: gcPBM binding intensity (ln(normalized median fluorescence intensity)); higher = stronger DNA binding
Procedure, shortened: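 Binding of GST-tagged P. falciparum DNA-binding domains, expressed in E. coli and used at about 25 μg on average, was carried out for 1 h in 1× PBS containing 1% milk, 0.2 mg/ml BSA, 0.5% salmon testes DNA and 0.03% Triton X-100. The target was an Agilent 4 × 180k array of primer-extended double-stranded 36-bp intergenic genomic probes plus negative controls, read with Alexa488 anti-GST antibody at 488 nm. Binding intensity is the highest Masliner-normalised natural-log median intensity across replicate spots of either probe orientation.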

| Sequence | gcPBM binding intensity (ln) |
| --- | --- |
| ATTATATATATGTGCACACAAAAGATATATATATAT [CACACA_site5205] | 9.95 ± 0.26 |
| TAAAAGGATACATATACACACATATATATATATATA [CACACA_site2791] | 9.72 ± 0.13 |
| AACAAACACGGACACACACACACACTAGAATGATTA [CACACA_site5364] | 10.2 ± 0.31 |
| AGCACAGACGGACACACACACACACCCACAGACACA [CACACA_site4358] | 10.1 ± 0.23 |
| CATATACATAAACACACACACACATAAATAAATATA [CACACA_site4864] | 10 ± 0.13 |
| TCTTTATTATTCGCCACACACATATAAATATAAATA [CACACA_site7441] | 8.93 ± 0.4 |
| TTTATTAATAAACACACACACACACCCAAAATAAAA [CACACA_site7966] | 10.2 ± 0.18 |
| TATATATATATATATATACACACTATATAATTCAAA [CACACA_site1023] | 9.67 ± 0.042 |
| ATGTTGTACAGACACACACACAAAAAAAAAATAAAA [CACACA_site7184] | 9.46 ± 0.56 |
| CATACCTATAGACACACACACACACGCACGCACAAA [CACACA_site6374] | 10 ± 0.18 |
| AGGCACACAAACATATGTACACATATATATATATAT [XGTACX_site4723] | 10.21 ± 0.078 |
| CATATATATATATATTGTACAAGATTGTTTTTTTAT [XGTACX_site3913] | 8.79 ± 0.3 |
| CAATCAAATGGACACACACACACCTAAACATAAAAG [CACACA_site5524] | 10 ± 0.3 |
| ATTTTTTTTTTTTTTTTTCATTTTTTTTTTTTTTTT [CACACA_negctrl_site1204] | 8.62 ± 0.54 |
| AAAAATTAAAAGAAAATACACACCTGTGGGTGCTTA [CACACA_site1988] | 8.54 ± 0.47 |
| CACCCATACACATACAAACACACATTCTATATATAT [CACACA_site1600] | 9.28 ± 0.46 |
| AAAAAAAAAAAACACACACACACACTAATACATACA [CACACA_site8135] | 10.1 ± 0.12 |
| ACATACATACCCCCACGTACGTACCGAAACACCACC [XGTACX_site1982] | 9.74 ± 0.028 |
| ATGATATGCAATTTAGTGCATAACAAAATTGGTATA | 8.79 ± 0.5 |
| TAACATATTAATAACATATTTATAATATATTAATAA [TGCATGCA_negctrl_site243] | 8.34 ± 0.43 |
| ATAAGAAGAAGAAAAACACACATATGTAAATATATA [CACACA_site3138] | 9.09 ± 0.54 |
| ATGTTACACCGACACACACACATAAAAAAACAAAAA [CACACA_site5750] | 9.61 ± 0.42 |
| GATATTATGTGTTTGGTATTTCGATCTTGTCAGGAC [CACACA_negctrl_site426] | 8.93 ± 0.41 |
| TAAAAGAAATAATATACACACATATATAAAAATAAA [CACACA_site1329] | 8.94 ± 0.41 |
| TATAAAAGTAGACACACACACATATAAATATAAATA [CACACA_site6567] | 9.66 ± 0.27 |

Reference: the supplement of paper PMC11417369
